The values that follow come from PubChem BioAssay AID686970 (National Center for Advancing Translational Sciences (NCATS), 2013).

Screen size: about 360,000 compounds; about 6,000 (1.7%) were called active. Not shown: some 8% with an inconclusive outcome. What follows is part of a selection rich in actives, with near analogues and random picks from the rest. Values without a mark were called inactive. Calls follow the shape of the dose curve; as a rule, active = well fitted cell-killing curve with a large enough effect; inconclusive = small, poorly fitted or top-dose-only effect, or effect the other way; inactive = flat fitted curve, though single readings scatter.
Potency is read from the fitted curve at half-maximal effect.

The nature of this assay: qHTS for induction of synthetic lethality in tumor cells producing 2HG: qHTS for the HT-1080-NT fibrosarcoma cell line.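 Also: NT is the 2HG producing partner of a matched IDH1 knockdown line; nearly all actives have a fitted effect of over 55% in size.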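 As to activity, negative = less viability: 0% = DMSO-treated cells and -100% = media-only wells without cells.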 Particulars: HT-1080-NT fibrosarcoma viability, CellTiter-Glo ATP luminescence, 48 h; series mostly up to 46.1 µM; activity, negative = less viability: at the top concentration. In outline:
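HT-1080-NT fibrosarcoma cells (2HG-overproducing), 750 cells/well in RPMI with 5% FBS, dosed after 2 h and incubated 48 h at 37C. CellTiter-Glo luminescence normalized to DMSO and no-cell wells; concentration-response curves fitted and classed.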
On the technique in general: In qHTS, concentration-response curves come from the screen itself.
As to `C#CCNc1ccc(C(=O)OCC)cc1`, the “activity, negative = less viability” value is -2.27%. On the same count and under the same terms, the figure for `COc1ccc(C)cc1S(=O)(=O)N1CCN(S(=O)(=O)c2cc(C(=O)O)ccc2C)CC1` is -3.18%. Consider `Cc1onc(-c2c(Cl)cccc2Cl)c1C(=O)NNC(=O)c1c(-c2c(Cl)cccc2Cl)noc1C`, for which the “activity, negative = less viability” value was -6.56%.

Turning to `CCOC(=O)c1[nH]ncc1CN1CCCC(C(=O)c2ccc(OC)cc2C)C1` (stereo not drawn), the “activity, negative = less viability” value was 2.6%. On the same count and under the same terms, the figure for `CC1(C(=O)O)CCN1C(=O)/C=C/c1ccccc1` (stereo not drawn) is 22%; for `Cc1nc(C(F)(F)F)ccc1C(=O)N1CCC1(C)C(=O)NS(=O)(=O)c1ccccc1` (stereo not drawn) it is 0.451%; for `COc1ccc(-c2nn(-c3ccccc3)cc2C(=O)Nc2nccs2)cc1OC` it is -2.1%. `O=C(Nc1ccccc1)c1ccccc1Br`: the “activity, negative = less viability” value was -0.814%. Regarding `CC(CN1CCOCC1)OC(=O)c1ccc(Cl)cc1Cl` (stereo not drawn), the “activity, negative = less viability” value was -1.94%. Same read-out and setting: the figure for `Cc1nc2ccccc2c(=O)n1-c1ccc(NS(=O)(=O)c2ccc(F)cc2F)cc1` is 0.277%. Take `O=C(Cn1c(NCCO)nc2ccccc21)c1ccc(Cl)cc1Cl`: the Potency is 20.6 µM (active). For the molecule `COc1cccc(/C=N/Nc2cc(C)nc(-c3ccccc3O)n2)c1O`, the Potency was 8.2 µM (active). Consider `O=C1CC(c2ccccc2)=NN1c1ccc([N+](=O)[O-])cc1`, for which the Potency was 14.6 µM (active). For the molecule `Cc1ccc(NC(=S)N(CCCN2CCC(C)CC2)Cc2ccco2)cc1`, the “activity, negative = less viability” value was 0.938%. `CCCCN1C[C@H](c2ccc(Br)cc2)[C@@H](CC(=O)Nc2ccc(Br)cc2)C1=O`: the “activity, negative = less viability” value was -4.62%. The same measure, in the same setting: the figure for `O=C(Nc1cnn(Cc2ccc(Cl)cc2)c1)C1CCCC1` is -3.72%. `COc1ccc(CNC(=O)c2nnn(CC(=O)Nc3cc(C)cc(C)c3)c2N)cc1`: the “activity, negative = less viability” value is 1.9%. With `COc1cc2nc(N3CCCN(C)CC3)nc(NC3CC3)c2cc1OC`, the “activity, negative = less viability” value is -21.4%.

On to `CC1(C)OC(=O)C2=C(C[C@@H](C3CC3)O[C@H]2c2ccc(Cl)cc2)O1`, for which the “activity, negative = less viability” value was 14.9%. Take `CCCOC(=O)c1[nH]c2c(c1C)C(=O)CC(c1cccs1)C2` (stereo not drawn): the Potency was 1.3 µM (active). Regarding `Oc1ccc(-c2nc3ccccc3nc2-c2ccc(O)cc2O)c(O)c1`, the “activity, negative = less viability” value is -11.5%. The same measure, in the same setting: the figure for `Cc1ccc(OCC(=O)Nc2ccc(N3CCN(C(=O)c4ccco4)CC3)cc2)c(C)c1` is -2.23%; for `CCc1ccccc1NC(=O)CSc1nnc([C@@H](NC(=O)OC(C)(C)C)C(C)CC)o1` (stereo partly drawn) it is 2.65%; for `O=C(NCc1ccc(Cl)cc1)C1CCN(S(=O)(=O)c2cccs2)CC1` it is 0.206%. With `CN(NC(=O)c1ccccc1F)c1nc(C(F)(F)F)nc2ccccc12`, the Potency was 0.291 µM (active).

With `OC[C@@H]1CN(Cc2ccc(-c3ccccc3)cc2)C[C@H](n2cnc3c(NC4CCCC4)ncnc32)O1`, the Potency is 9.2 µM (active). For the molecule `CCCCC(=O)NC(c1ccc(OC)c(OC)c1)c1ccc2cccnc2c1O` (stereo not drawn), the Potency is 14.6 µM (active). Regarding `COc1ccccc1Cc1c(-c2ccc(Cl)cc2)nc2ccc(Cl)cn12`, the “activity, negative = less viability” value is -12.4%. Regarding `Cc1ccccc1NC(=O)NCC1CCN(Cc2cccc(Cl)c2)CC1`, the “activity, negative = less viability” value is -6.74%. Turning to `CN1OC[C@@H]2CN(S(=O)(=O)c3cccc(C(F)(F)F)c3)[C@H](c3ccc(-c4cc5ccccc5o4)cc3)C[C@@H]21`, the “activity, negative = less viability” value was 1.49%. With `Cc1ccccc1-c1nc(NC(C)C)nc2cc(-c3ccccc3)sc12`, the “activity, negative = less viability” value was -0.193%. On to `Cc1ccc([C@@H]2CC(=O)[C@@H]3CN(S(=O)(=O)c4ccc(C)cc4)[C@H](c4ccccc4F)C[C@@H]3N2S(=O)(=O)c2ccc(Cl)cc2)cc1`, for which the “activity, negative = less viability” value was 19.9%. Consider `COCCSc1nnc(NC(=O)CCS(=O)(=O)Cc2ccccc2)s1`, for which the “activity, negative = less viability” value is 21.1%. For the molecule `COc1ccccc1NC1=NC(c2ccc(Cl)cc2)N=C(N)N1` (stereo not drawn), the Potency is 10 µM (active). Consider `O=S1(=O)C[C@@H](N2CCN(CCO)CC2)[C@H](COCc2ccccc2)N1`, for which the “activity, negative = less viability” value was 14.5%.

On to `COc1cc2nc(N3CCCN(C)CC3)nc(NC(C)C)c2cc1OC`, for which the “activity, negative = less viability” value was -15.7%.

For the molecule `Cc1ccc(C=O)c([B-](F)(F)F)c1`, the “activity, negative = less viability” value is -6.9%.

For `O=C(CCCN1CCc2[nH]c3ccc(F)cc3c2C1)c1ccc(F)cc1`, the Potency is 18.4 µM (active). Take `CC(C)Oc1cc(F)ccc1-c1cc(C(=O)Nc2ccc(F)cc2)[nH]n1`: the “activity, negative = less viability” value was 4.59%. For the molecule `CCS(=O)(=O)N1CCCC(C(=O)NCc2ccc(C)cc2)C1` (stereo not drawn), the “activity, negative = less viability” value was 9.86%. Regarding `CCCNC(=O)C1(C)CCN(Cc2ccc(Cl)c(Cl)c2)C1` (stereo not drawn), the “activity, negative = less viability” value was -12.1%. Regarding `COC(=O)CCCCC1=CCC2C(=O)C=C(O)C2C1` (stereo not drawn), the “activity, negative = less viability” value was 6.86%. For `Cc1ccc(-c2nc3ccc(Br)cn3c2Cc2ccccc2C(F)(F)F)cc1`, the “activity, negative = less viability” value was -23.8%. As for `O=C(NCc1ccccc1)c1ccc(S(=O)(=O)Nc2cccc(C(F)(F)F)c2)cc1`, the “activity, negative = less viability” value is -25.6%. Still for that read-out and setting: the figure for `CC1(C(=O)Nc2ccc3c(c2)OCCO3)CN(S(C)(=O)=O)CC(=O)N1Cc1cccc(F)c1` (stereo not drawn) is 0.746%. The same measure, in the same setting: the figure for `CC(=O)Nc1ccc(NC(=O)COC(=O)c2ccccc2C(=O)c2ccccc2)cc1` is -6.07%; for `COc1cc2ccc(C(C)=O)c(O)c2cc1OC` it is -1.62%.

Take `COc1ccc(C(=O)N/N=C2\CCS(=O)(=O)c3ccc(F)cc32)cc1OC`: the Potency was 20.6 µM (active).
